Measured values published in PubChem BioAssay AID1347051 (National Center for Advancing Translational Sciences (NCATS), 2019).
Hit rate of the full screen: of about 1,400 compounds, about 980 (70%) were called active. Roughly 16% stayed inconclusive and do not appear here. Calls follow the shape of the full dose curve. So high a share suggests a set chosen from earlier hits. These entries were drawn from the full list.

Assay: Natriuretic polypeptide receptor (hNpr1) antagonism - Counterscreen GloSensor control cell line; also: nearly all actives have a fitted effect of over 70% in size
Conditions: HEK293 GloSensor cGMP, SNP-stimulated, luminescence; series mostly up to 57.6 µM
Description: cGMP production was measured using a circular permutated firefly luciferase (FLuc) enzyme functionally linked to the cGMP binding domain of human phosphodiesterase 5 (GloSensor technology pGS-40F, (Fan, F. et al. 2008). The cGMP-sensor was expressed in human embryonic kidney 293 (HEK-293) cells and FLuc activity was measured after stimulation with the NO-donor sodium nitroprusside (SNP). SNP activates the endogenously expressed soluble guanylyl cyclase (GC) producing cGMP which then binds to the GloSensor resulting in FLuc activation, the enzymatic activity of which can be measured as bioluminescence with addition of luciferin substrate. F. Fan, B. F. Binkowski, B. L. Butler, P. F. Stecha, M. K. Lewis, K. V. Wood, Novel genetically encoded biosensors using firefly luciferase. ACS Chem Biol 3, 346-351 (2008).
PROTOCOL TABLE (as described by Inglese J, Shamu CE and Guy RK. 2007) SEQUENCE No. (e.g., 1, 2, 3, etc.); PARAMETER (e.g., Cells, Incubation, Reagent, etc.); VALUE and DESCRIPTION. 1. Cells. Seed 1500 HEK293 cGMP-sensor cells per well in 4uL into Greiner 1536-well white/solid bottom high base, TC plates. 2. Incubation. Incubate plated cells at 37C in 5% CO2, 95% RH overnight. 3. Reagent. Add 1uL per well GloSensor reagent from Promega (2% final concentration) or CO2 independent media vehicle control to respective columns of Greiner 1536-well plates. 4. Incubation. Incubate plated cells at room temperature for 2 h, protect from light. 5. Compounds. Library compounds and DMSO vehicle control added at 23nL per well, transferred by Pin Tool. 6. Incubation. Incubate plated cells for 30 min. at room temperature, protect from light. 7. Detector. GloSensor baseline pre-read luminescence measured using CCD-based camera (Viewlux). 8. Compound. Add 1uL of sodium nitroprusside (SNP) to 50 uM final concentration to stimulate soluble guanylyl cyclase (GC) or CO2 independent media as vehicle control. 9. Incubation. Incubate treated cells at room temperature for 20 min., protect from light. 10. Detector. GloSensor post-SNP luminescence measured using CCD-based camera (Viewlux). NOTES (numbers refer to Sequence numbers above; values are from representative experiments) 1. HEK293 cells expressing GIP/pGS-40F were grown to 85-95% confluence (48-72 h) in T175 culture flasks (CO2 independent media supplemented with 10% FBS, 1% Pen/Strep antibiotics, and 1 ug/mL puromycin). Trypsinize and harvest cells from T175 culture flasks and filter through 40 um cell strainer. Cells counted with Invitrogen Countess (30,000,000 - 50,000,000 cells/flask). Cells diluted to a final concentration of 375 cells/uL in CO2 independent media and a Millipore multidrop used to dispense 1500 cells per well (4uL/well) into 13 1536-well Greiner White/Solid bottom, high base tissue-culture treated (TC) plates and one Aurora 1536-well Black/Clear bottom, low base, TC plate (for visual inspection of cell health throughout the duration of the assay). 2. Cells incubated for 24 h. at 37C in 95% RH incubator with metal lid having gas-exchange holes. 3. Prepare GloSensor Reagent (Promega): Reconstitute GloSensor luciferase substrate by adding 8.2mL Hepes buffer to 250mg substrate, mix well, protect from light and stored at -80C. Prepare a fresh 12% GloSensor solution in CO2 independent supplemented plating media (see above). Mix well and store at ambient temperature, protected from light. 1uL 12% GloSensor Luciferase Reagent added (2% final concentration) to respective columns of 13 x 1536-well Greiner plate with BioRaptr, 1uL CO2 independent plating media added to respective columns as vehicle control with BioRaptr. 4. Cells incubated for 2 h. at ambient temperature, protected from light with metal lid having gas-exchange holes. 5. 23nL of library compounds or DMSO vehicle control transferred to 13 Greiner white/solid bottom high base, TC plates in 11 interplate 1:3 titrations (see Yasgar, A. et al. 2008) with Pintool. 6. […]
Potency is read from the fitted curve at half-maximal effect.

SMILES | Potency
O=C(c1ccccc1)N1CCC(C(=O)N2CCC(Cc3nc(-c4ccc(F)cc4)no3)CC2)CC1 | 13.7 µM (active)
Cc1ccc2c(c1)nc1n2[C@@H](CNS(=O)(=O)c2ccccc2)COC1 | 35.3 µM (active)
CC1(CCCCc2ccccc2)COc2ccc(C(=O)N3CC[S+](=O)([O-])CC3)cc2N1 (stereo unspecified) | inactive
COc1cccc(CNC(=O)Cn2c(N(C)Cc3ccccc3)nc(C)cc2=O)c1OC | 24.3 µM (active)
Cc1cccc(C(=O)N2CCC3(CC2)CC(N(Cc2ccc(F)cc2)C2CC2)CCO3)c1 (stereo unspecified) | inactive
CC(C)(C)c1csc(NC(=O)c2ccc3c(c2)OCCN(C2CCC2)C3)n1 | 25 µM (active)
Cc1cccc(CN2CCc3nc(C(=O)Nc4ccc(Cl)cc4)oc3CC2)c1 | 8.86 µM (active)
COc1ccc(OCC2(C)COc3ccc(C(=O)Nc4cccnc4)cc3N2)cc1 (stereo unspecified) | 49.8 µM (active)
O=C(NCC1CC1)c1nc2c(o1)CCN(Cc1cccc(F)c1F)CC2 | 22.2 µM (active)
N#Cc1cccc(CN2CCC(C3=NC(O)c4cc(F)ccc4N3)CC2)c1 (stereo unspecified) | 19.3 µM (active)
O=C(Cc1c[nH]c2ncc(-c3ccccc3F)cc12)N1CCOCC1 | 28 µM (active)
COc1ccc(CCNC(=O)c2noc(-c3ccc(C)cc3)n2)cc1OC | 21.7 µM (active)
O=[S+]1([O-])NCC2(CCCN(Cc3ccc(C(F)(F)F)cc3)C2)Oc2ncccc21 (stereo unspecified) | 15.3 µM (active)
Cc1nn2c(c1-c1ccccc1-c1ccccc1)N(CC1CC1)CCC2 | 2.8 µM (active)
O=C(c1ccc(Cl)cc1)N1CCCC(n2cc(-c3nc(-c4ccccc4)no3)nn2)C1 (stereo unspecified) | 13.7 µM (active)
O=c1[nH]c(C2CCCN(Cc3ccccn3)C2)nn1-c1ccc(Cl)cc1 (stereo unspecified) | 9.68 µM (active)
Cc1noc(C)c1-c1cnc2[nH]cc(CC(=O)N3CCOCC3)c2c1 | 22.2 µM (active)
COc1cccc(C2C(C(=O)Nc3ccccc3)=C(C)N=C3SC=C(CC(=O)NCC(C)C)N32)c1 (stereo unspecified) | inactive
CC1=NS(=O)(=O)N(C)C=C1C(=O)OCc1nc(-c2ccc(C)cc2)no1 | 8.62 µM (active)
O=C(c1ccc(F)cc1Cl)N1CCC(n2cc(-c3nc(-c4ccccc4)no3)nn2)C1 (stereo unspecified) | 4.32 µM (active)
CCN(CCCNC(=O)c1nnn2cc(-c3ccccc3)[nH]c(=O)c12)c1ccccc1 | inactive

SMILES | Potency
COc1cccc(NC(=O)Cn2c(N(C)Cc3ccccc3)nc(C)cc2=O)c1 | 10.9 µM (active)
COc1ccc(C2Cn3nnc(C(=O)N4CCN(C(=O)c5ccc(C)cc5C)CC4)c3CO2)cc1 (stereo unspecified) | 21.7 µM (active)
CCc1ccc(C(=O)N2CCN(c3cc(-c4ccc(F)cc4)[nH]n3)CC2)cc1 | 21.7 µM (active)
COc1ccc(C(=O)N2CCC(n3cc(-c4nc(C(C)C)no4)nn3)CC2)cc1F | inactive
COc1ccc(CN2C(=O)CO[C@H]3CN(Cc4ccc5c(c4)OCO5)C[C@H]32)cc1 | 28 µM (active)
Cc1cc(N2CCCC(Cn3cc(Cc4ccccc4)nn3)C2)nc(N)n1 (stereo unspecified) | 4.85 µM (active)
COc1ccc(C(CC(=O)N(C)Cc2cc(C3CC3)n[nH]2)c2ccccc2)cc1 (stereo unspecified) | inactive
COc1ccc(-c2noc(CC3CCN(C(=O)Cc4ccccc4)CC3)n2)cc1 | 27.3 µM (active)
O=C1c2cnc(-c3ccc(Cl)cc3)nc2OCCN1Cc1ccccc1 | 35.3 µM (active)
COc1ccc(CC(=O)N2CCC(Cc3nc(-c4ccccc4)no3)CC2)cc1OC | 13.7 µM (active)
COc1ccc(-c2noc(CC3CCN(C(=O)Cc4ccc(C)cc4)CC3)n2)cc1 | 30.6 µM (active)
Cc1ccc(OCc2nc(C3CCN(C(=O)CCc4nc5ccc(Cl)cc5[nH]4)CC3)no2)cc1 | 24.3 µM (active)
O=C(c1ccc(F)cc1F)N1CCN(c2cc(-c3ccc(Cl)cc3)[nH]n2)CC1 | 17.2 µM (active)
O=C(c1ccc2cc[nH]c2c1)N1CCC2(CC1)N=C(c1ccc(Cl)cc1)NO2 | 15.3 µM (active)
O=C(c1ccccc1)N1CCNc2cnc(Nc3cccc(C(F)(F)F)c3)nc2C1 | 22.2 µM (active)
COc1ccc(-c2noc(CC3CCN(C(=O)Cc4ccc(OC)c(OC)c4)CC3)n2)cc1 | 3.85 µM (active)
Fc1ccc(CNC[C@H]2Cn3c(-c4ccc5c(c4)OCCO5)cnc3CO2)cc1 | inactive
CC(C)c1cc(C(=O)N2CCC(n3cc(-c4ccccn4)nn3)CC2)n(C)n1 | 15.3 µM (active)
Cc1nn2c(c1-c1ccnn1C(C)C)N(CC1CCOCC1)CCC2 | inactive
CC1(C(=O)NCc2ccc3c(c2)OCO3)CCc2cnc(NCc3ccccc3)nc21 (stereo unspecified) | 44.4 µM (active)
COc1ccc(C2Cn3nnc(C(=O)N4CCN(C(=O)c5cccc(Cl)c5)CC4)c3CO2)cc1 (stereo unspecified) | 12.2 µM (active)

SMILES | Potency
COc1cccc(-c2noc(CC3CCN(C(=O)c4ccc(F)cc4)CC3)n2)c1 | 4.85 µM (active)
CN(Cc1csc(-c2ccccc2)n1)c1cc(C2CC(O)C2)nc(N)n1 (stereo unspecified) | 1.93 µM (active)
OC1(Cc2cc(-c3ccccc3)no2)CCN(c2ncncn2)CC1 | 6.85 µM (active)
C1CCC(COCCc2noc(C3CNC3)n2)C1 | 21.7 µM (active)
Cc1nc(-c2ccncc2)ncc1C(C)Nc1ncnc(C)c1C (stereo unspecified) | 19.3 µM (active)
Cc1ccc(C(=O)N2CCN(c3cc(-c4ccc(Cl)cc4)[nH]n3)CC2)c(C)c1 | 6.11 µM (active)
O=C1NCN(Cc2ccc(Cl)cc2)C12CCN(Cc1ccccc1)CC2 | 13.7 µM (active)
COc1ccc(-c2noc(CC3CCN(C(=O)CC4CCCCC4)CC3)n2)cc1 | 8.62 µM (active)
O=C1Nc2ccccc2CN(Cc2ccccc2)C12CCNCC2 | inactive
CN(C)CCNC(=O)C(C)(C)Oc1nn(Cc2cccc(Cl)c2)c2ccccc12 | inactive
CC(C)c1nncn1C1CCN(S(=O)(=O)c2cccc(Br)c2)CC1 | 24.3 µM (active)
O=C(c1cc(F)ccc1Cl)N1CCN(c2cc(-c3ccc(F)cc3)[nH]n2)CC1 | 24.3 µM (active)
O=C(c1ccccn1)N1CC(Oc2ccc(-c3noc(C4CC4)n3)cc2)C1 | 13.7 µM (active)
Cc1c[nH]c(CN2CCCC(CCc3ccc(F)cc3F)C2)c(C)c1=O (stereo unspecified) | 2.43 µM (active)
O=C(NCc1nnc2cc(-c3nc(C4CC4)no3)ccn12)c1ccc(F)cc1Cl | 12.2 µM (active)
Cc1noc(C)c1-c1cc(-c2ccccc2Oc2ccccc2)cn2cncc12 | inactive
COc1cccc(C2Cn3nnc(-c4nc(-c5ccccc5)no4)c3CO2)c1 (stereo unspecified) | inactive
CN1CCN(C(=O)C(C)(C)Oc2nn(Cc3cccc(Cl)c3)c3ccccc23)CC1 | inactive
COc1ccccc1Nc1cnc2ccc(N(C)Cc3cccnc3)nn12 | 35.3 µM (active)
